Experimental data taken from PubChem BioAssay AID485317 (Broad Institute, 2010).
Among all 290,000 compounds or so, about 11,000 (3.8%) were called active. Many of the other results were omitted from the sample, so actives are more common in it than they were. Unmarked numbers belong to inactive results.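 Rule for the calls: active = mean replicate inhibition above about 79%, with every replicate also reaching it (limit read from the data); inconclusive = only one of the two criteria met; inactive = mean below limit and not every replicate reaching it.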

Target: FAD-linked sulfhydryl oxidase ALR (Homo sapiens) (UniProt P55789)
Assay: inhibitors of human ALR sulfhydryl oxidase, primary screen, biochemical, H2O2 detection, HRP-luminol luminescence, single point (AID 485317)
Conditions: purified ALR, DTT oxidation, stronger effect = higher value, concentration not given here

Chain of FAD-linked sulfhydryl oxidase ALR (Homo sapiens) (P55789 whole entry, looked up): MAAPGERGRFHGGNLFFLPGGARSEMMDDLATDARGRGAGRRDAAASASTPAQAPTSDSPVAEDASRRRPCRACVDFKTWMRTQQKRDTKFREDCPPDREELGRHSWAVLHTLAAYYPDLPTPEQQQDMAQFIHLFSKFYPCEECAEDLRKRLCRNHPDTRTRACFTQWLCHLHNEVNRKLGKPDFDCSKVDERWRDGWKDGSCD

Row | SMILES | inhibition
1 | S=C(NCCc1ccccc1)NCc1ccccc1Cl | 5.1%
2 | COc1ccc(OCC(=O)NNC(=O)C2CCC2)cc1 | -2.8%
3 | Cc1ccc2nc(NC(=O)C3CSC4(C)CCC(=O)N34)sc2c1 (configuration not stated) | -0.552%
4 | CC(=O)NCCNC(=O)c1cc(-c2cccc3ccccc23)nc2ccccc12 | -1.4%
5 | c1csc(-c2cn3c(n2)SCC3)c1 | 92.3% (active)
6 | COc1ccc(NC(=O)/C(C#N)=C\c2cc(OC)c(OCc3ccc(C(=O)O)cc3)cc2Br)cc1 | 98% (active)
7 | CCc1ccc(NC(=O)CSc2nnc(-c3cnccn3)n2Cc2ccco2)cc1 | 29.4%
8 | CC1CCCCC1NC(=O)CSc1nnc(-c2ccncc2)n1CCCN(C)C (configuration not stated) | -3.25%
9 | Cc1ccc(-c2c3c(=O)n(C)c(=O)n(C)c3cn2-c2ccccc2O)cc1 | -5.8%
10 | Cc1cc(C)c(OCC(=O)N/N=C/c2ccco2)c(C)c1 | -5.47%
11 | O=C(NCc1ccccc1Cl)C(=O)NCC1CCCN1S(=O)(=O)c1cccs1 (configuration not stated) | -7.66%
12 | CN1C(=O)c2ccc(NC(=O)c3c(F)c(F)c(F)c(F)c3F)cc2C1=O | -3.79%
13 | CCCSc1ccc([C@H]2N[C@@](Cc3ccccc3)(C(=O)OC)[C@H]3C(=O)N(C)C(=O)[C@@H]23)cc1 | 4.44%
14 | Cc1ccc(CNC(=O)CC(NC(=O)c2ccccc2)c2ccccc2)cc1 (configuration not stated) | 1.43%
15 | C(=N/Nc1cc(N2CCOCC2)nc(N2CCOCC2)n1)/c1ccccc1 | 34.6%
16 | COc1ccc(C2CC(c3cccs3)=NN2C(=O)CCC(=O)O)cc1OC (configuration not stated) | 5.58%
17 | CN1C=CC=C/C1=C1\SC(=S)N(Cc2ccccc2)C1=O | -1.3%
18 | COc1ccc(NC(=O)CNc2cc(S(=O)(=O)N3CCOCC3)ccc2N2CCOCC2)c(OC)c1 | 1.23%
19 | Cc1ccc(S(=O)(=O)NC[C@H]2O[C@@H](n3cnc4c(N)ncnc43)[C@H](O)[C@@H]2O)s1 | 1.77%
20 | CC1Cc2ccccc2N1S(=O)(=O)c1cccc(C(=O)OCC(=O)N2CCOCC2)c1 (configuration not stated) | 2.06%
21 | Clc1ccc2nc(CSc3ccccc3)cn2c1 | 98.9% (active)
22 | Nc1nc(SCC(=O)NNc2c(Cl)cc(Cl)cc2Cl)n[nH]1 | 95.6% (active)
23 | O=C(Oc1ccc(-c2nnco2)cc1)c1ccc(F)c(S(=O)(=O)N2CCOCC2)c1 | -0.68%
24 | CC(=O)c1ccc(NC(=O)CSc2nc3ccccc3c(=O)n2CCCN2CCOCC2)cc1 | 23.1%
25 | O=C(Cc1ccccc1)Nc1ccc(C(=O)Nc2ccccc2C(=O)O)cc1 | 87.1% (active)
26 | O=C(c1c(Cl)cccc1Cl)N1CCN(c2cccc3[nH]ccc23)CC1 | 98.9% (active)
27 | COc1c(F)c(F)c(C(=O)O)c(Nc2ccccc2C)c1F | 18.5%
